From PubChem BioAssay (NCI) come the findings set out here.

Several values for one entry are separate records, joined by “and”; a condition that tells them apart may be missing. Equal values may be shown once. This is part of a sample that, as a whole, favours compounds with a hit. Of some 83,000 tested, about 20% had one in any assay.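 The test compound was applied at a single concentration to cells in 96-well plates for 48 hours, and percent growth was recorded.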 Activity calls are given as the source filed them. The calls were made as follows: active = growth percent below 10; inactive = the rest.

Test systems include DU-145 prostate; K-562 leukemia; MALME-3M melanoma; MDA-MB-231 breast; RXF 393 renal; SF-268 CNS; SF-295 CNS; SF-539 CNS; UACC-257 melanoma; M14 melanoma.
Common to all, as to experiment: NCI-60 one-dose screen, 48 h (100 = growth as untreated, 0 = no growth, -100 = all killed)
Conditions in all cases: 10 µM unless noted

In the case of `O=C(O)C(Cc1ccc(OS(=O)(=O)Cc2ccccc2)cc1)NS(=O)(=O)Cc1ccccc1` (stereo not given), the growth was 101% (inactive) and 108% (inactive) with DU-145 prostate; 105% (inactive) and 101% (inactive) in the test on K-562 leukemia; 95.8% (inactive) and 136% (inactive) in the test with MALME-3M melanoma; 102% (inactive) in the test on MDA-MB-231 breast; 118% (inactive) and 126% (inactive) in the test with RXF 393 renal; 105% (inactive) and 98% (inactive) in the test with SF-268 CNS. Moreover, the growth was 106% (inactive) and 102% (inactive) in the test with SF-295 CNS; 97.7% (inactive) and 101% (inactive) in the test on SF-539 CNS; 100% (inactive) and 101% (inactive) in the test on UACC-257 melanoma; 113% (inactive) and 100% (inactive) in the test on M14 melanoma.
In the case of `CC(C)(C(=O)c1cccnc1)c1cccnc1`, the growth in the test with DU-145 prostate is 112% (inactive) and 114% (inactive); in the test on K-562 leukemia, 104% (inactive) and 115% (inactive); with MALME-3M melanoma, 96.3% (inactive) and 125% (inactive); with MDA-MB-231 breast it was 96.4% (inactive) and 119% (inactive); with RXF 393 renal, 105% (inactive) and 119% (inactive); in the test on SF-268 CNS, 107% (inactive) and 106% (inactive). The growth with SF-295 CNS was 95.7% (inactive) and 124% (inactive); with SF-539 CNS, 99.5% (inactive) and 95.9% (inactive); with UACC-257 melanoma, 97.3% (inactive) and 115% (inactive); in the test with M14 melanoma, 101% (inactive) and 92.2% (inactive).
Turning to `O=[N+]([O-])c1cccc(N=Cc2ccccc2)c1`, the growth in the test with DU-145 prostate was 117% (inactive); with K-562 leukemia it was 95.8% (inactive); with MALME-3M melanoma, 119% (inactive); in the test with MDA-MB-231 breast, 106% (inactive); in the test on RXF 393 renal, 105% (inactive); in the test on SF-268 CNS, 105% (inactive). For the same compound, the growth with SF-295 CNS is 96.5% (inactive); in the test with SF-539 CNS, 99.5% (inactive); in the test on UACC-257 melanoma, 102% (inactive); in the test on M14 melanoma it was 106% (inactive).
`O=C(O)c1c2c(nc3ccccc13)Cc1ccccc1-2`: the growth in the test with DU-145 prostate was 108% (inactive) and 94.4% (inactive); in the test with K-562 leukemia it was 115% (inactive) and 99.1% (inactive); in the test on MALME-3M melanoma it was 105% (inactive) and 86.8% (inactive); with MDA-MB-231 breast, 107% (inactive) and 102% (inactive); in the test with RXF 393 renal, 182% (inactive) and 114% (inactive); with SF-268 CNS, 95.4% (inactive) and 86.9% (inactive). Further, the growth is 104% (inactive) and 81.9% (inactive) with SF-295 CNS; 116% (inactive) and 91.4% (inactive) with SF-539 CNS; 85.8% (inactive) and 103% (inactive) with UACC-257 melanoma; 91.5% (inactive) and 96% (inactive) in the test on M14 melanoma.
As for `CCCC(=O)Oc1ccc(CC)cc1`, the growth was 109% (inactive) with DU-145 prostate; 96.7% (inactive) with K-562 leukemia; 104% (inactive) in the test with MALME-3M melanoma; 111% (inactive) in the test with MDA-MB-231 breast; 117% (inactive) in the test with RXF 393 renal; 96.9% (inactive) in the test on SF-268 CNS. The growth is 98.5% (inactive) in the test on SF-295 CNS, 101% (inactive) with SF-539 CNS, 94.2% (inactive) in the test on UACC-257 melanoma and 99% (inactive) with M14 melanoma.
Consider `S=c1nn[nH]n1C1CCCCC1`, for which the growth is 105% (inactive) in the test with DU-145 prostate; 122% (inactive) in the test on K-562 leukemia; 95.8% (inactive) with MALME-3M melanoma; 116% (inactive) in the test with MDA-MB-231 breast; 148% (inactive) in the test on RXF 393 renal; 105% (inactive) with SF-268 CNS. Also, the growth is 97% (inactive) in the test with SF-295 CNS, 106% (inactive) in the test with SF-539 CNS, 97.8% (inactive) in the test with UACC-257 melanoma and 100% (inactive) in the test on M14 melanoma.
On to `CSc1nc(N)c(N)c(N)n1`, for which the growth is 106% (inactive) in the test on DU-145 prostate; 101% (inactive) with K-562 leukemia; 96.6% (inactive) with MALME-3M melanoma; 97.6% (inactive) in the test with MDA-MB-231 breast; 115% (inactive) in the test on RXF 393 renal; 107% (inactive) with SF-268 CNS. The growth was 108% (inactive) with SF-295 CNS, 103% (inactive) in the test with SF-539 CNS, 96.9% (inactive) in the test on UACC-257 melanoma and 102% (inactive) with M14 melanoma.
Take `O=c1[nH]nnc2cc(Cl)ccc12`: the growth in the test with DU-145 prostate is 108% (inactive) and 114% (inactive); in the test on K-562 leukemia it was 119% (inactive) and 98.3% (inactive); with MALME-3M melanoma, 124% (inactive) and 113% (inactive); in the test on MDA-MB-231 breast, 105% (inactive) and 97.6% (inactive); with RXF 393 renal it was 119% (inactive) and 111% (inactive); in the test with SF-268 CNS, 101% (inactive) and 95.4% (inactive). The growth was 103% (inactive) in the test with SF-295 CNS; 104% (inactive) and 106% (inactive) in the test on SF-539 CNS; 98.6% (inactive) and 105% (inactive) with UACC-257 melanoma; 105% (inactive) with M14 melanoma.
In the case of `Nc1ccccc1SC(CC(=O)c1ccccc1)c1cccc([N+](=O)[O-])c1` (stereo not given), the growth in the test on DU-145 prostate is 113% (inactive) and 85.5% (inactive); in the test with K-562 leukemia, 61% (inactive) and 7.1% (active); in the test with MALME-3M melanoma, 123% (inactive) and 86.7% (inactive); with MDA-MB-231 breast, 86.4% (inactive) and 99.6% (inactive); with RXF 393 renal it was 104% (inactive) and 94.7% (inactive); with SF-268 CNS it was 101% (inactive) and 83.9% (inactive). Moreover, the growth is 83.1% (inactive) and 92.3% (inactive) with SF-295 CNS; 99.6% (inactive) and 105% (inactive) in the test with SF-539 CNS; 95% (inactive) and 87.7% (inactive) in the test with UACC-257 melanoma; 114% (inactive) and 89.9% (inactive) in the test with M14 melanoma.
Take `N=c1sc2ccccc2n1CC(=O)O`: the growth was 110% (inactive) in the test with DU-145 prostate; 108% (inactive) with K-562 leukemia; 110% (inactive) with MALME-3M melanoma; 102% (inactive) in the test on MDA-MB-231 breast; 113% (inactive) in the test on RXF 393 renal; 98.7% (inactive) with SF-268 CNS. The growth with SF-295 CNS is 98% (inactive); in the test with SF-539 CNS, 101% (inactive); in the test with UACC-257 melanoma it was 89.7% (inactive); in the test with M14 melanoma, 95.7% (inactive).
`NCCSSC/C=C\CSSCCN`: the growth was 104% (inactive) in the test on DU-145 prostate; 95.7% (inactive) in the test on K-562 leukemia; 103% (inactive) in the test with MALME-3M melanoma; 100% (inactive) in the test with MDA-MB-231 breast; 102% (inactive) in the test with RXF 393 renal; 99.5% (inactive) in the test with SF-268 CNS. In addition, the growth in the test on SF-295 CNS was 104% (inactive); with SF-539 CNS, 109% (inactive); in the test on UACC-257 melanoma, 91.3% (inactive); in the test with M14 melanoma, 96.9% (inactive).
